In PMC7862700, “An all-to-all approach to the identification of sequence-specific readers for epigenetic DNA modifications on cytosine”:

How the values were obtained:
Test in all cases: DAPPL (digital affinity profiling via proximity ligation, sequencing); 10 mM Tris-HCl pH 7.5, 50 mM NaCl, 1 mM DTT, 4% glycerol, room temperature, 30 min; GST-TFs on glutathione beads, 16-mer random dsDNA library, 0.1% formaldehyde crosslink after washing; high values mean tight binding
[1] = target: T1, FEV (Homo sapiens, UniProt Q99581 1-238); settings: protein: recombinant; tags: N-terminal GST; dsDNA, one strand shown
T1 sequence: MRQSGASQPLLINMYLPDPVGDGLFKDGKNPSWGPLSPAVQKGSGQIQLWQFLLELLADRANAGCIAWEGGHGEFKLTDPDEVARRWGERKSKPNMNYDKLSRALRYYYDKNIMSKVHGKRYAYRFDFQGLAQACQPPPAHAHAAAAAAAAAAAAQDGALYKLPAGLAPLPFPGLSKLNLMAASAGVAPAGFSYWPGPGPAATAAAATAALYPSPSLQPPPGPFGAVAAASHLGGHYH
Outline: (§1)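 Human transcription factors were made in yeast as GST fusions, captured on glutathione beads and barcoded with DNA. With a tag-only sample included, the pool was incubated with 200 nmole of a random double-stranded 16-mer DNA library in Tris/NaCl/DTT/glycerol buffer at room temperature for 30 min, then crosslinked with 0.1% formaldehyde after washing, ligated by proximity, amplified and sequenced. For binding signal, each hexamer's read frequency for a factor is divided by its frequency for the tag-only sample.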

[2] = target: ETV5 (Homo sapiens, UniProt P41161 1-510); settings: protein: recombinant; tags: N-terminal GST; dsDNA, one strand shown
Sequence of ETV5 (P41161 whole entry): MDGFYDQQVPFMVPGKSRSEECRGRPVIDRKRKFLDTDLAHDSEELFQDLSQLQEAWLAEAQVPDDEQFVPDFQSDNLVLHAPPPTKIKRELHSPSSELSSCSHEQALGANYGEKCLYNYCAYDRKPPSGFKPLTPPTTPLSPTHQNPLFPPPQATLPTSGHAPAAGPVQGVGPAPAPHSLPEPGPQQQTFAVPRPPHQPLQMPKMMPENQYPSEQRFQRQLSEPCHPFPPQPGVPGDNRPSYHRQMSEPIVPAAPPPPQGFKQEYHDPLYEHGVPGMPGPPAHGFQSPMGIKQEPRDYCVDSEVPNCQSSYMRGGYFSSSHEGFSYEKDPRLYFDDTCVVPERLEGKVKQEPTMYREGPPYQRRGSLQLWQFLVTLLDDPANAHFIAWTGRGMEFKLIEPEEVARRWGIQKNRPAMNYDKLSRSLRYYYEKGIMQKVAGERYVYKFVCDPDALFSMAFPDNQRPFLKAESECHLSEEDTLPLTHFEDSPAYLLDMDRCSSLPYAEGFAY
Outline: as §1

[3] = target: HSF1 (Homo sapiens, UniProt Q00613 1-529); settings: protein: recombinant; tags: N-terminal GST; chain copies: 3; dsDNA, one strand shown
Sequence of HSF1 (Q00613 whole entry): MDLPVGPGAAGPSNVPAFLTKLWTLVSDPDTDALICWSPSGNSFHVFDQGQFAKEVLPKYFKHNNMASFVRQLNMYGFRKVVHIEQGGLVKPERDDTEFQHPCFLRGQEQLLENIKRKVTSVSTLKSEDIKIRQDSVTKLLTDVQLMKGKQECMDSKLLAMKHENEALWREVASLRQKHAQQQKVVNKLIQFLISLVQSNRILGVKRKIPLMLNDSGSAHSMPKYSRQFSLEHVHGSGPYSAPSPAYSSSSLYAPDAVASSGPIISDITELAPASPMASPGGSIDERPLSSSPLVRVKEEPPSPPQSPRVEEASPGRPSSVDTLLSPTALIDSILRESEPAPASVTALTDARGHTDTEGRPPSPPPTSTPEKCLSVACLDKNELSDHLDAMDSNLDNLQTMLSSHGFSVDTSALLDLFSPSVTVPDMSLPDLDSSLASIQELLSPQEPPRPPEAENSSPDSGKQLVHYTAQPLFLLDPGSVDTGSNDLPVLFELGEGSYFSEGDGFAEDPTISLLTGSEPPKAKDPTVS
Outline: as §1

[4] = target: T2, SPIC (Homo sapiens, UniProt Q8N5J4 1-248); settings: protein: recombinant; tags: N-terminal GST; dsDNA, one strand shown
T2 sequence: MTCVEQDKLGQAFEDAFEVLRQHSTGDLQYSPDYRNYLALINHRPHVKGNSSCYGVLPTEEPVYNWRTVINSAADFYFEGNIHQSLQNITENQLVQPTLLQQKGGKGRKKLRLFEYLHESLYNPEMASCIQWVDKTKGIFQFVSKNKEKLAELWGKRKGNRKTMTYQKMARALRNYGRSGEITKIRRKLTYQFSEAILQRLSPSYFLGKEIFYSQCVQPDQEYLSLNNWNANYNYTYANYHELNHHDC
Outline: as §1

[5] = target: ELF4 (Homo sapiens, UniProt Q99607 1-663); settings: protein: recombinant; tags: N-terminal GST; dsDNA, one strand shown
Sequence of ELF4 (Q99607 whole entry): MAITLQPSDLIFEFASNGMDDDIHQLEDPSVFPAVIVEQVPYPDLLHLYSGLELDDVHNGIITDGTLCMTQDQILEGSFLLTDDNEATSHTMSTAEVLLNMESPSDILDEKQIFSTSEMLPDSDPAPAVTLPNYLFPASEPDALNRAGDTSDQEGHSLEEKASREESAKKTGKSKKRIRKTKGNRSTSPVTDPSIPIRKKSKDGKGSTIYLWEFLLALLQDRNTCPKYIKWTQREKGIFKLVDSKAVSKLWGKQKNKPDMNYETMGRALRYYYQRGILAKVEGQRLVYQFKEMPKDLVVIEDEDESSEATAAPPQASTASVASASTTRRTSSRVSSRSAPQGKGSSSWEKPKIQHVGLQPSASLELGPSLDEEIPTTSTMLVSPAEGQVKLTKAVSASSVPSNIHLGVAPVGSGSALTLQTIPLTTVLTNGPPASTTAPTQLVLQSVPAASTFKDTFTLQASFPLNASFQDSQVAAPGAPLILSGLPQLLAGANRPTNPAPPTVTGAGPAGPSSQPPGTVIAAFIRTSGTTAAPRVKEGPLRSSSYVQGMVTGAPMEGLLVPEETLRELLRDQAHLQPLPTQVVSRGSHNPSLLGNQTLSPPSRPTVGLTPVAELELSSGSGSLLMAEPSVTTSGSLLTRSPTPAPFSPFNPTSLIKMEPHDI
Outline: as §1

[6] = target: T3, ELK4 (Homo sapiens, UniProt P28324-2 1-405); settings: protein: recombinant; tags: N-terminal GST; dsDNA, one strand shown
T3 sequence: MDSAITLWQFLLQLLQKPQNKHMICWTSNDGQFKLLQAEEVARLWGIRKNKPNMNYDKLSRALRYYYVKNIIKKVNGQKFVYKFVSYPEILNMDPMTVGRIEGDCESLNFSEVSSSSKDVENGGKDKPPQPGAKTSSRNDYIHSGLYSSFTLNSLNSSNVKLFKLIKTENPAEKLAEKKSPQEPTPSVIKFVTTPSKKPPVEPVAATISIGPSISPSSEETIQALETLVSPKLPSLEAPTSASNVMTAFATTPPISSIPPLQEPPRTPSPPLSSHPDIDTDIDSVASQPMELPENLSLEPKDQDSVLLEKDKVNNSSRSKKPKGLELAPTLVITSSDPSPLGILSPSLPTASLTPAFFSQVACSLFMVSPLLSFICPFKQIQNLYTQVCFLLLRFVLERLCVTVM
Outline: as §1

[7] = target: T4, ETV2 (Homo sapiens, UniProt O00321 1-342); settings: protein: recombinant; tags: N-terminal GST; dsDNA, one strand shown
T4 sequence: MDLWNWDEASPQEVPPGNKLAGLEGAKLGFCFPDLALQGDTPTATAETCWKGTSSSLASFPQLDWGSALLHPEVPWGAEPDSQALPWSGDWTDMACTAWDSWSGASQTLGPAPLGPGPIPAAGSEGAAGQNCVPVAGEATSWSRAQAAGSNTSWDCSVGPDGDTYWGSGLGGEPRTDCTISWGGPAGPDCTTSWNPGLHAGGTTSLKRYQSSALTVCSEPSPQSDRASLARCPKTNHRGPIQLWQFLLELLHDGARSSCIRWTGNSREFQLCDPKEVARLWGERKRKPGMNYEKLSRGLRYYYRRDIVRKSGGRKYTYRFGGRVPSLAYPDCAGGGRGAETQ
Outline: as §1

[8] = target: T5, ELF3 (Homo sapiens, UniProt P78545 1-371); settings: protein: recombinant; tags: N-terminal GST; dsDNA, one strand shown
T5 sequence: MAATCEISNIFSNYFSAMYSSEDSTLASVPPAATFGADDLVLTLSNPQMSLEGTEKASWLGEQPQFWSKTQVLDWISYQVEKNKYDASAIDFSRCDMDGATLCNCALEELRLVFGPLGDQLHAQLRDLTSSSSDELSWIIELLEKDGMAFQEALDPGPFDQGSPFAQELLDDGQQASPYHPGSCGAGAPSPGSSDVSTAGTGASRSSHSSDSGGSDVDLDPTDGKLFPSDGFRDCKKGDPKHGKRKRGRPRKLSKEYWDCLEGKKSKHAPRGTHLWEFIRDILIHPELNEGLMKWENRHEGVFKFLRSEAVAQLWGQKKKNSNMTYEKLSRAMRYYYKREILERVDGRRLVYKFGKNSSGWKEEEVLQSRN
Outline: as §1

[9] = target: CRX (Homo sapiens, UniProt O43186 1-299); settings: protein: recombinant; tags: N-terminal GST; dsDNA, one strand shown
Sequence of CRX (O43186 whole entry): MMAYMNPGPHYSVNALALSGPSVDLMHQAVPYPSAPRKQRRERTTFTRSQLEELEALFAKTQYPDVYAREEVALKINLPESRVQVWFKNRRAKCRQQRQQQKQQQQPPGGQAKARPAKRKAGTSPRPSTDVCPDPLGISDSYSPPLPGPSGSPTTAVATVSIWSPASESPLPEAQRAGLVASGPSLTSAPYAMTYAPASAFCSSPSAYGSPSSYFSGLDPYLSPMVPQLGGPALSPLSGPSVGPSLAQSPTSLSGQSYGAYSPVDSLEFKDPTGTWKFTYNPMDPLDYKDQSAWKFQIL
Outline: as §1

[10] = target: ETV1 (Homo sapiens, UniProt P50549 1-477); settings: protein: recombinant; tags: N-terminal GST; dsDNA, one strand shown
Sequence of ETV1 (P50549 whole entry): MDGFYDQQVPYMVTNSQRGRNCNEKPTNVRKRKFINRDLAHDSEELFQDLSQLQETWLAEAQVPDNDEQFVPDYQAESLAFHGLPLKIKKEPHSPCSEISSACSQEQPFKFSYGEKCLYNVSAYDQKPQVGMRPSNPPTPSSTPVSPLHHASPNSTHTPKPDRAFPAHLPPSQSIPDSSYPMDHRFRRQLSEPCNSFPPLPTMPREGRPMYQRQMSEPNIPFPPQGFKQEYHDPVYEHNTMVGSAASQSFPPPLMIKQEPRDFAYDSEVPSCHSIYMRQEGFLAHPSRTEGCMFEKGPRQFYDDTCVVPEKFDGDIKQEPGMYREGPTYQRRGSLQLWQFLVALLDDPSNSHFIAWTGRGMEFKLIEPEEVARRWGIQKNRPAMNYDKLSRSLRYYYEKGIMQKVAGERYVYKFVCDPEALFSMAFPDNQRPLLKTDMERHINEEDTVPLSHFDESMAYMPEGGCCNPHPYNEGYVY
Outline: as §1

[11] = target: T6, ERF (Homo sapiens, UniProt P50548 1-548); settings: protein: recombinant; tags: N-terminal GST; dsDNA, one strand shown
T6 sequence: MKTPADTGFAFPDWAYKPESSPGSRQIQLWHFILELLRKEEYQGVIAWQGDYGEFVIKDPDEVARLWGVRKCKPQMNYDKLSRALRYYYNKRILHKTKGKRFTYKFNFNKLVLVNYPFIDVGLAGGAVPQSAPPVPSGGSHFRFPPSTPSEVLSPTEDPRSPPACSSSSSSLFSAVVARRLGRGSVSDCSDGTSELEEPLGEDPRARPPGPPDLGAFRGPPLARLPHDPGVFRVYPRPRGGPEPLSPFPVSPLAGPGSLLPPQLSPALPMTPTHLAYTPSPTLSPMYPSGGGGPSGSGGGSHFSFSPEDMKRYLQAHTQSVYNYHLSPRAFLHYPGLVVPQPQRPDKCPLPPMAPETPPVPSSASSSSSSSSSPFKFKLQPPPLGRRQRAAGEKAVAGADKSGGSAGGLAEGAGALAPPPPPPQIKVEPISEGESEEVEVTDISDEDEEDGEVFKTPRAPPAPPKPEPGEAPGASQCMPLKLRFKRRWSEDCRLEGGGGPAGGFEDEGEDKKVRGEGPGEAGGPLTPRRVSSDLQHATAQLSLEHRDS
Outline: as §1

[12] = target: T7, ETV3L (Homo sapiens, UniProt Q6ZN32 1-361); settings: protein: recombinant; tags: N-terminal GST; dsDNA, one strand shown
T7 sequence: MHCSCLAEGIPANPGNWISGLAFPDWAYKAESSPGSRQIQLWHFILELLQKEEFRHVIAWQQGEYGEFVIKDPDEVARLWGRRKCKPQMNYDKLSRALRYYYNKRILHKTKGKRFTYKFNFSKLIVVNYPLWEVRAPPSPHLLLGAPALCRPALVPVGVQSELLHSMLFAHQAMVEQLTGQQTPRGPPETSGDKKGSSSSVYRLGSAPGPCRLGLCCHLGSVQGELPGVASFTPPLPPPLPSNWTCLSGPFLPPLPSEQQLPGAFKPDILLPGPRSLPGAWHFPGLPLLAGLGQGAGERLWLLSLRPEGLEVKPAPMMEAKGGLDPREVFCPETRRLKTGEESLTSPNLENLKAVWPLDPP
Outline: as §1

[13] = target: T8, ETS2 (Homo sapiens, UniProt P15036 1-469); settings: protein: recombinant; tags: N-terminal GST; dsDNA, one strand shown
T8 sequence: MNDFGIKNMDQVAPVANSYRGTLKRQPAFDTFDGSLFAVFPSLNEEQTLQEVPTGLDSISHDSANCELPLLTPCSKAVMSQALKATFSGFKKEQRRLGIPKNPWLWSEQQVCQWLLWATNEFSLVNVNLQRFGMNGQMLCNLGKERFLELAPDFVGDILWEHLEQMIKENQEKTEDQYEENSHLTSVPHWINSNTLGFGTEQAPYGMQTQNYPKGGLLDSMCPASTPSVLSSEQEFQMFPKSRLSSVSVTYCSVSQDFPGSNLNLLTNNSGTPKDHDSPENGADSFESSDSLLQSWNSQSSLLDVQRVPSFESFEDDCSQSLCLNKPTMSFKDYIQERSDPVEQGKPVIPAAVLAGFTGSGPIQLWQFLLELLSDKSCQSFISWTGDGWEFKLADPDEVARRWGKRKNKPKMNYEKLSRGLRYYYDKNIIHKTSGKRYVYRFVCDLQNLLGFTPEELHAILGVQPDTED
Outline: as §1

[14] = target: T9, SPDEF (Homo sapiens, UniProt O95238 1-335); settings: protein: recombinant; tags: N-terminal GST; dsDNA, one strand shown
T9 sequence: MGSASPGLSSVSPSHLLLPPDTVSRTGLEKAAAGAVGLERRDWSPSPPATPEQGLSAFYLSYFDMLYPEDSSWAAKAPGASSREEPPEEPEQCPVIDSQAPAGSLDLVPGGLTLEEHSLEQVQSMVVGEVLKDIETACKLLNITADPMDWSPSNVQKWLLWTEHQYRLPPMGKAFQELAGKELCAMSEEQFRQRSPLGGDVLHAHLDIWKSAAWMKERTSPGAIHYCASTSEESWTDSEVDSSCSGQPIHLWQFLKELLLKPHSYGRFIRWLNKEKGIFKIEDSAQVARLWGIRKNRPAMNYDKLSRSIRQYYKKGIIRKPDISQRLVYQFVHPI
Outline: as §1

[15] = target: T10, ETV7 (Homo sapiens, UniProt Q9Y603 1-341); settings: protein: recombinant; tags: N-terminal GST; dsDNA, one strand shown
T10 sequence: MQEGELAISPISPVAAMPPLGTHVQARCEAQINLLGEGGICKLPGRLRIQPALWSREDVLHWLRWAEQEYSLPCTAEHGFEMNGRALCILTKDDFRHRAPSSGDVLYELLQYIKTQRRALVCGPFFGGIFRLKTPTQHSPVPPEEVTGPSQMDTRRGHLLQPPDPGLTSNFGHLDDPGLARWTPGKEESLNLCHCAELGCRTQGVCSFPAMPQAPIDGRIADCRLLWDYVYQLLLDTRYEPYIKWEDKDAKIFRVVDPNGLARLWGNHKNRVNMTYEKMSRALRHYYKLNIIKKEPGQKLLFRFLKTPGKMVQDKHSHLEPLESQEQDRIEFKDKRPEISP
Outline: as §1

[16] = target: T11, ELF5 (Homo sapiens, UniProt Q9UKW6-2 1-255); settings: protein: recombinant; tags: N-terminal GST; dsDNA, one strand shown
T11 sequence: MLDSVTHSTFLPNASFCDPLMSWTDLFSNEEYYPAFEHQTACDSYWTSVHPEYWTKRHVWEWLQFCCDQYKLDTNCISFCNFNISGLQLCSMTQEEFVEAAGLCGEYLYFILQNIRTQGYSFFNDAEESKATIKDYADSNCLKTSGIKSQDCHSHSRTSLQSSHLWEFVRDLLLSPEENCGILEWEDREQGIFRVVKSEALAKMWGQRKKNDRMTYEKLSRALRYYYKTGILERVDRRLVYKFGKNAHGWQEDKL
Outline: as §1

[17] = target: T12, ETV3 (Homo sapiens, UniProt P41162-2 1-143); settings: protein: recombinant; tags: N-terminal GST; dsDNA, one strand shown
T12 sequence: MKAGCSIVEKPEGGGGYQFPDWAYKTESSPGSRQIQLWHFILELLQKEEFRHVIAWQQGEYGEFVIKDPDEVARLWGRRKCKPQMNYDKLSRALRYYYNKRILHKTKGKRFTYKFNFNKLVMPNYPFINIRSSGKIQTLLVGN
Outline: as §1

[18] = target: ETV6 (Homo sapiens, UniProt P41212 1-452); settings: protein: recombinant; tags: N-terminal GST; dsDNA, one strand shown
Sequence of ETV6 (P41212 whole entry): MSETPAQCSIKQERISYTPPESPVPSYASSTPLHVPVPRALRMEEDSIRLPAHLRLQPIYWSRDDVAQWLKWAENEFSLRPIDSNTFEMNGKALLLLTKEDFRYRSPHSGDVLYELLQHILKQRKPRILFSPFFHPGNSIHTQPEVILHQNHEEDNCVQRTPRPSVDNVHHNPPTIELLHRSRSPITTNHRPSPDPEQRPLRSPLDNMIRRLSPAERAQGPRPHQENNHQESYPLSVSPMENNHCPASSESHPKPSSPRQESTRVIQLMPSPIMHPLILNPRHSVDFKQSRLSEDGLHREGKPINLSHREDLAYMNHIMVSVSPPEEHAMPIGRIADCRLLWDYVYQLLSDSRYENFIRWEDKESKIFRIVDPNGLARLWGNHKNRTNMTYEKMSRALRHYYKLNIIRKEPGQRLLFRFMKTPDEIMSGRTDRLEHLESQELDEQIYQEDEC
Outline: as §1

With AAATCC the binding signal [1] was 2.56 fold enrichment (6-mer frequency, TF over GST control), the binding signal [2] was 1.64 fold enrichment (6-mer frequency, TF over GST control) and the binding signal [3] was 1.9 fold enrichment (6-mer frequency, TF over GST control). The binding signal [4] was 1.5 fold enrichment (6-mer frequency, TF over GST control), the binding signal [5] was 1.51 fold enrichment (6-mer frequency, TF over GST control) and the binding signal [6] was 1.47 fold enrichment (6-mer frequency, TF over GST control). The binding signal [7] was 1.45 fold enrichment (6-mer frequency, TF over GST control), the binding signal [8] was 1.34 fold enrichment (6-mer frequency, TF over GST control) and the binding signal [9] was 2.53 fold enrichment (6-mer frequency, TF over GST control). The binding signal [10] was 1.58 fold enrichment (6-mer frequency, TF over GST control), the binding signal [11] was 1.48 fold enrichment (6-mer frequency, TF over GST control) and the binding signal [12] was 1.47 fold enrichment (6-mer frequency, TF over GST control). For the same sequence, the binding signal [13] was 1.62 fold enrichment (6-mer frequency, TF over GST control), the binding signal [14] was 2.08 fold enrichment (6-mer frequency, TF over GST control) and the binding signal [15] was 1.61 fold enrichment (6-mer frequency, TF over GST control). For the same sequence, the binding signal [16] was 1.75 fold enrichment (6-mer frequency, TF over GST control), the binding signal [17] was 1.49 fold enrichment (6-mer frequency, TF over GST control) and the binding signal [18] was 1.6 fold enrichment (6-mer frequency, TF over GST control).
